The structures appear in SMILES notation. Hit rate of the full screen: of about 310,000 compounds, about 1,300 (0.42%) were called active. The sample holds actives, similar compounds and a random draw of the others, so the mix is not that of the screen.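 Rule for the calls: active = B-score of calcium response area above 5 SD of library B-scores, with initial fluorescence ratio within 5 SD of library; inactive = the rest.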

The target of the test is Short transient receptor potential channel 4 (Mus musculus) (UniProt Q9QUQ5). The experiment in a line: TRPC4 channel potentiators under submaximal DAMGO – cell-based, mouse TRPC4beta, HEK293 mu-opioid, Fluo-4 calcium, primary screen (AID 2227).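 For B-score: B-score of integrated fluorescence ratio over time as area under calcium response.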 To be noted: DAMGO EC20, Fluo-4 Ca2+ flux, at 10 µM; hits give high values. In general terms: A change in cytosolic calcium serves as a functional read-out for many receptors and channels.
Short transient receptor potential channel 4 (Mus musculus), sequence (Q9QUQ5 whole entry, looked up): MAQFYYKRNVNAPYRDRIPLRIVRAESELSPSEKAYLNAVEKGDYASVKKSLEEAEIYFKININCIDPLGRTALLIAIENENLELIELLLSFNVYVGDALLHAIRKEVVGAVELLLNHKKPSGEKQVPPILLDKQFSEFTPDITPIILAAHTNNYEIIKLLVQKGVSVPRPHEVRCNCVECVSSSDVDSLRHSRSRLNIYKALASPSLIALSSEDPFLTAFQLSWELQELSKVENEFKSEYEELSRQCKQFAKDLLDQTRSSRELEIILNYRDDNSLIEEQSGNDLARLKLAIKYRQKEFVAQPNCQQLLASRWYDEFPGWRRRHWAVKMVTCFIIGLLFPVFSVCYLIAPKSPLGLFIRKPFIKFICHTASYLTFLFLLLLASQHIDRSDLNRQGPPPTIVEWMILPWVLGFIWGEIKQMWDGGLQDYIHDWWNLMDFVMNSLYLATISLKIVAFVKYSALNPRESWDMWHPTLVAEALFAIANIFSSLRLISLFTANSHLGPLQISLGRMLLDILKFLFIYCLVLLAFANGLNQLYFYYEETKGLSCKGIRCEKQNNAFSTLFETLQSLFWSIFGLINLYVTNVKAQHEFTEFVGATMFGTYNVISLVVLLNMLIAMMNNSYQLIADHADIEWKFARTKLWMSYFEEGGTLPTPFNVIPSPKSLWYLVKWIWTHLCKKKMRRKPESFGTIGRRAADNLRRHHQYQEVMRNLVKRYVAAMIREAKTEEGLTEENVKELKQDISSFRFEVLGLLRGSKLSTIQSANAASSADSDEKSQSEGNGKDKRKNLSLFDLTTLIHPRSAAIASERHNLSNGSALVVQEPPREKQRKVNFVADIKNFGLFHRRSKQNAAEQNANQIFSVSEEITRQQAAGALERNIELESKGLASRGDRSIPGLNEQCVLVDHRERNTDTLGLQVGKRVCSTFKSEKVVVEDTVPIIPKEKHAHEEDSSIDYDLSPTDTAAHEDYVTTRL
`CCN1CCN(Cc2cc(OC)c3c(c2)OCO3)CC1`: the B-score was 11 (active).

For the compound `COC(=O)C(O)(c1ccc(NC(=O)c2ccco2)c(OC)c1)C(F)(F)F` (stereo not given), the B-score is 12 (active).

Consider `O=c1[nH]c(=S)n(C2CC2)c(O)c1/C=N/N1CCOCC1`, for which the B-score result is “inactive”.

Regarding `Fc1ccc(N2CCN(Cc3ccc4c(c3)OCO4)CC2)cc1`, the B-score result is “inactive”.

On to `Cc1ccc2c(c1)=C/C(=C\c1c(O)[nH]c(=O)[nH]c1=O)C(=O)N=2`, for which the B-score result was “inactive”.

As to `COC(=O)C1=C(c2cc3ccccc3s2)C[C@@H]2CC[C@H]1N2C(=O)NCCO`, the B-score result was “inactive”.

With `COc1ccccc1C1=NCc2nnc(CSC)n2-c2ccc(Cl)cc21`, the B-score entry was “inactive”.

With `O=C(Cc1ccccc1[N+](=O)[O-])N1CCN(Cc2ccc3c(c2)OCO3)CC1`, the B-score entry is “inactive”.

With `O=c1c2ccccc2nc(-c2ccco2)n1-c1ccc(Br)cn1`, the B-score entry was “inactive”.

Turning to `Cc1ccc(-c2nc3ccccc3c(=O)n2-c2ccc(Br)cn2)cc1`, the B-score was 12 (active).

Turning to `CCOC(=O)C(O)(c1ccc(N)c(OC)c1)C(F)(F)F` (stereo not given), the B-score entry was “inactive”.

Regarding `CC(=NCc1ccc2c(c1)OCO2)c1c(O)[nH]c(=O)[nH]c1=O`, the B-score result was “inactive”.

For the compound `CNC(=O)O/N=C(\N)Cc1csc2ccccc12`, the B-score result was “inactive”.

For `CCN1CC2C3CCC(C)(O3)C2C1` (stereo not given), the B-score was 15 (active).

For `CCOC(=O)C(O)(c1ccc(NC(=O)c2ccco2)c(OC)c1)C(F)(F)F` (stereo not given), the B-score result is “inactive”.

With `Cc1ccc(N(C)C(=O)Oc2cccc3ccc(C)nc23)cc1`, the B-score entry was “inactive”.

For `O=C(Cn1c(=O)n(CC2CS2)c2ccccc21)N1CCCCC1` (stereo not given), the B-score entry was “inactive”.

With `CN(C)C(=O)Oc1ccc2c(c1)O/C(=C\c1ccccc1)C2=O`, the B-score result is “inactive”.

In the case of `O=c1c2ccccc2nc(-c2ccccc2)n1-c1ccccn1`, the B-score result is “inactive”.

Consider `Cc1cc2ccccn2c1C(C[N+](=O)[O-])c1c(F)cccc1Cl` (stereo not given), for which the B-score result is “inactive”.

The values above are taken from PubChem BioAssay AID2227 (Johns Hopkins Ion Channel Center, 2009).
